# Screening data: PubChem, National Center for Advancing Translational Sciences (NCATS)
# Only some compounds are listed: those with a hit (about 6.6% of all), similar ones and a draw of the others.
# RGS4 inhibitor – human RGS4 inhibition | Transcreener GDP fluorescence polarization, RGS4-accelerated GTP hydrolysis | P49798 | Potency, µM (series often up to 114 µM), without a hit: top-dose activity change, negative = inhibition, actives largely listed as inhibitors | actives 0.039% (n = 390,000) | AID 504845; further: on the % scale 0 is the no-effect control and ±100 the full control effect; nearly all actives have a fitted effect of over 75% in size
#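 MLSMR compounds (23 nl, pin-transferred) preincubated 10 min at room temperature with a 500nM (2x) first reagent, then RGS4 at 900nM (2x) plus Transcreener GDP mix added; fluorescence polarization (620/688 nm) read before and after 90 min at 30 °C.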
# KB-3-1 tox – KB-3-1 parental cell cytotoxicity. KB-3-1 viability, CellTiter-Glo ATP luminescence, 72 h. Potency, µM (series often up to 46.1 µM), most hits filed as cytotoxic. actives 1.4% (n = 400,000). AID 1347075; further: on the % scale 0 is the no-effect control and ±100 the full control effect; nearly all actives have a fitted effect of over 60% in size
#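 Here the drug-naive KB-3-1 line serves as comparator for MDR sub-line selectivity; cells received compound titrations, 72 h at 37 °C, then CellTiter-Glo readout.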
# MCF10A rerep – inducers of DNA re-replication in MCF 10A breast cells; MCF 10A DNA re-replication, Hoechst nuclear intensity, 48 h; Potency, µM (doses to about 46.1 µM), for the others: at the highest dose activity, positive = re-replication, actives largely listed as activators; actives 2.9% (n = 350,000); AID 624296; further: % of control where 0% means no effect; nearly all actives have a fitted effect of over 50% in size
# PTAP TSG101 blk – blocks PTAP/TSG101 interaction to inhibit HIV-1 budding. Q99816. Fluorescence polarization, FITC-PTAP peptide / Tsg101 binding. Potency, µM (doses to about 115 µM), inactives show top-dose activity change, negative = inhibition, actives largely listed as inhibitors. 340,000 tested, under 10 active; active means well fitted inhibition curve with a large enough effect in the main read-out, with a control signal flat, not every such curve was filed as active; inconclusive means small, poorly fitted or top-dose-only effect, or effect the other way, or a change in a side signal; inactive means no such curve, though single readings can be large or run the other way; further: % of control where 0% means no effect
# Target sequence (Q99816 whole entry, looked up): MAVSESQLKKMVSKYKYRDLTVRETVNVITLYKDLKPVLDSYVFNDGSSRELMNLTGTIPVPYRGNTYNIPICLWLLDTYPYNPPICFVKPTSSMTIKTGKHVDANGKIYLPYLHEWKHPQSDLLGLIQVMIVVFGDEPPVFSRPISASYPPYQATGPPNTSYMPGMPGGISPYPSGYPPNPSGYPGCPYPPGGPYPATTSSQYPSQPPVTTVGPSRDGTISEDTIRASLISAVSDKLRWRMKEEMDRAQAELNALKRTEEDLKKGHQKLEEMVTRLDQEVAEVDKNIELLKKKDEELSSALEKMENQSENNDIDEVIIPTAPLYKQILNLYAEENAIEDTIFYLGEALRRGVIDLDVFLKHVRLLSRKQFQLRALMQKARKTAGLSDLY
#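 Compounds were pin-transferred onto Tsg101 binding domain (10 uM final) in HEPES pH 7.5 buffer, then FITC-PTAP peptide was added at 50 nM final. After 20 min at RT, polarization reported peptide displacement across a qHTS concentration series.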
# KB-V1 cytotox – kills drug-selected multidrug resistant KB-V1 cells. KB-V1 MDR cells viability, CellTiter-Glo, 72 h. Potency, µM (doses to about 46.1 µM), hits mostly cytotoxic. actives 3.4% (n = 400,000); further: on the % scale 0 is the no-effect control and ±100 the full control effect; nearly all actives have a fitted effect of over 60% in size
#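 Luminescent ATP read-out (CellTiter-Glo, 10 min) measures survival of drug-selected KB-V1 MDR cells after 72 h, 37 degrees C compound exposure. Medium: phenol-red-free DMEM, 10% FBS. Values from fitted concentration-response curves.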
# SW480 rereplic – induces DNA re-replication in SW480 colon adenocarcinoma cells; actives 1.8% (n = 340,000); SW480 DNA re-replication, Hoechst DNA content imaging, 48 h; Potency, µM (doses to about 46.1 µM), without a hit: at the top dose re-replication activation, hits mostly activators; AID 624297; further: % of control where 0% means no effect; nearly all actives have a fitted effect of over 55% in size
#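 Treated cells incubate 48 hr (37 C, 5% CO2), are stained 40 min with Hoechst, and nuclear fluorescence is enumerated; a rise in nuclei with high DNA signal marks re-replication.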
# Starred values were filed as active, the others as inactive; i = inactive; ? = inconclusive; . = no result given; [ ] = another dose, or the depositor's remark. Unless noted, the call rests on the fitted dose curve; in most records, active means well fitted curve in the direction sought with a large enough effect; inconclusive means small, poorly fitted or top-dose-only effect, or another doubt; inactive means no such curve, though single readings can be large; an effect the other way counts as inactive or inconclusive. Potency means the concentration at half of the fitted maximal effect.
SMILES,RGS4 inhibitor,KB-3-1 tox,MCF10A rerep,PTAP TSG101 blk,KB-V1 cytotox,SW480 rereplic
CSc1ccc(CN(C)Cc2nc3ccccc3c(=O)[nH]2)cc1,15.7%,i,-2.7%,-0.9%,20.6µM*,-2.7%
COc1ccc(C)cc1NC(=O)c1cc(S(=O)(=O)N2CCCCC2)c[nH]1,-13.3%,.,.,.,.,.
Cc1cccn2c(=O)c3cc(C(=O)NC4CCCCC4)c(=N)n(Cc4ccccc4)c3nc12,-16.8%,?,2.06µM*,-5.9%,?,2.31µM*
COc1ccc(C(=O)N2C=Cc3ccccc3C2C#N)cc1 (stereo not given),.,i,.,.,i,.
CCc1ccccc1N(C)C(=O)c1nn(C)c2c1CSc1ccccc1-2,15.6%,.,.,.,.,.
CCOC(=O)c1ccc(CC(=O)c2ccc(O)cc2O)o1,-30.8%,i,0.1%,-3.9%,i,1.5%
Cn1c2ccccc2c2ccc3c(c21)C(=O)C=CC3=O,?,?,6.51µM*,-2.0%,?,1.4%
O=c1c2ccccc2n(Cc2ccccc2Cl)c(=O)n1CCc1ccccc1,10.3%,i,.,.,?,.
CCC(C)(C)n1nnnc1C(c1ccc(C)cc1)N1CCCC1 (stereo not given),-14.9%,i,?,-10.1%,?,23.1µM*
COc1ccc(-c2cc(C(=O)O)[nH]n2)cc1OC,2.7%,23.1µM*,-0.3%,-1.0%,i,4.7%
CCN(c1ccccc1)S(=O)(=O)c1ccc(N2CCN(c3ccc(OC)cc3)CC2)nc1,-13.3%,i,-4.6%,-0.7%,i,-14.7%
COc1ccccc1N1CCN(C(=O)Cn2cnc3onc(-c4ccc(F)cc4)c3c2=O)CC1,8.8%,i,.,.,i,.
COc1ccc2cc(C3CC(c4cccs4)=NN3C(C)=O)c(Cl)nc2c1 (stereo not given),-29.7%,i,8.0%,2.0%,i,-15.5%
COc1ccc(CCNC(=O)CCc2cn(Cc3ccccc3Cl)c3ccccc23)c(OC)c1,10.3%,.,.,.,.,.
COc1ccc(C2CC(=O)Oc3c(C(CCN4CCOCC4)c4ccc5c(c4)OCO5)c(OC)cc(OC)c32)cc1 (stereo not given),0.0%,.,.,.,.,.
CCCSc1ncc(Cl)c(C(=O)Nc2nc3ccc(C)cc3s2)n1,-19.2%,.,.,.,.,.
Cc1cc(C)cc(N(CCC#N)C(=O)COC(=O)CCc2c[nH]c3ccccc23)c1,-33.3%,i,-0.7%,-1.9%,20.6µM*,-2.8%
CCCCc1c(-c2cccc(OC)c2)ncn1CCc1ccccc1OC,.,?,.,.,11.6µM*,.
Cc1ccc(NC(=O)C2CC(=O)Nc3nc4ccccc4n32)c(C)c1 (stereo not given),12.0%,i,-19.4%,-13.8%,i,18.4µM*
NC1=NC(=O)/C(=C\c2cc([N+](=O)[O-])ccc2Cl)S1,-20.2%,i,-0.7%,-3.8%,i,0.461µM*
Cc1ccccc1NC(=O)Cn1nnc(C(=O)NCc2cccs2)c1N,-25.2%,3.26µM*,.,.,i,.
COc1ccc2nc(/N=C/c3c(C)[nH]n(-c4ccc(C)cc4)c3=O)sc2c1,1.7%,?,6.7%,-4.3%,8.2µM*,0.6%
CC(=O)c1cccc(NC(=O)CSc2nnc3ccc(-c4ccc(Cl)cc4)nn23)c1,-14.0%,.,.,.,.,.
COc1cc(CC(=O)NC2CCCc3ccccc32)cc(OC)c1OC (stereo not given),0.9%,i,4.3%,0.0%,?,-4.4%
COc1ccc(C2=NN(C(=O)c3cccs3)C(c3ccccc3O)C2)cc1 (stereo not given),-5.2%,i,20.6µM*,2.8%,i,24.3%
CCCCNC(=O)c1cc2c(=O)n3cccc(C)c3nc2n(Cc2ccccc2)c1=N,2.7%,i,16.7%,-7.4%,i,-2.6%
CCOC(=O)c1c(NC(=O)C2C3CCC(O3)C2C(=O)O)sc(C)c1-c1ccc(F)cc1 (stereo not given),-1.4%,i,4.8%,-6.0%,?,-3.0%
